# Laboratory results as given in PubChem BioAssay AID1159606 (Sanford-Burnham Center for Chemical Genomics, 2016).
# Values joined by “and” are separate entries in the source; they are usually repeats but may differ in a detail not shown here. Identical values can stand only once. In all, about 360,000 compounds went through this assay and about 7,300 (2%) were called active. No stated cut-off is given here; in the data, active means inhibition above about 50%; inactive means the rest. Shown is part of a subset that was picked to be rich in actives.
# Test: blockers of TWEAK-induced Fn14 reporter activity – luciferase reporter cells, uHTS, primary screen (AID 1159606)
# Settings: TWEAK-stimulated Fn14 reporter cells, luciferase luminescence, 8 h; at 10 µM; hits give high values
row,Structure (SMILES),inhibition
1,COc1ccc(COC(=O)c2n[nH]c3ccccc23)cc1F,-8.86% (inactive)
2,O=[N+]([O-])c1ccc(Oc2ccc(F)cc2Br)c2ccncc12,69.9% (active)
3,CC1(C)SC2C(NC(=O)COc3ccccc3)C(=O)N2C1C(=O)O (centres undefined),1.61% (inactive) and -29.2% (inactive)
4,C=CCn1c(=S)[nH]c2scc(-c3ccco3)c2c1=O,2.15% (inactive)
5,CCOc1ccc(CCN2C(=O)C(=O)N([C@@H](CC(C)C)CN3CCC[C@H]3CN3C(=O)C(=O)NC[C@@H]3Cc3ccccc3)C[C@@H]2CC(C)C)cc1,18.1% (inactive)
6,c1ccc(-c2noc(-c3cccs3)n2)nc1,76.2% (active)
7,CCNC(=O)C1(C)CCN(Cc2ccc(C(=O)OCC)o2)C1 (centres undefined),1.05% (inactive)
8,CC[C@@H]1CC2=C(C(=O)OC(C)(C)O2)[C@@H](CC)O1,1.77% (inactive)
9,O=C(NC1CCCC1)C1c2ccccc2OCC(=O)N1Cc1ccccc1 (centres undefined),2.4% (inactive)
10,C/C(=N/NC(=O)CCc1ccccc1)c1ccco1,-10.4% (inactive)
11,O=C(NCc1ccc(F)cc1F)[C@@H]1CCCN1C(=O)[C@@H]1CCCN1C(=O)c1cccc(Cl)c1,22.6% (inactive)
12,COc1ccc(N2CCN(C(=O)CNS(=O)(=O)c3ccc(C)c(C)c3)CC2)cc1,4.34% (inactive)
13,Cc1nn(-c2ccccc2)c(C)c1/C=C/C(=O)OC(C)C(N)=O (centres undefined),-4.83% (inactive)
14,CCOc1ccc(Cn2c(SCCCCC#N)nc3c2c(=O)n(C)c(=O)n3C)cc1OCC,-21.4% (inactive)
15,CCS(=O)(=O)N1Cc2ccccc2CC1C(=O)Nc1nc2ccc(F)cc2s1 (centres undefined),21.8% (inactive)
16,C[C@H](CO)N1C[C@H](C)[C@H](CN(C)C(=O)c2ccncc2)OCc2ccccc2-c2c(n(C)c3ccccc23)C1=O,2.05% (inactive)
17,COC(=O)[C@]12CCCCC=C1N(Cc1ccco1)C(=O)[C@H](CC(=O)NCCCCc1ccccc1)C2,16.9% (inactive)
18,N#Cc1ccc(OCC(=O)Nc2nc(-c3ccccn3)cs2)cc1,-7.26% (inactive)
19,CCCC1C(=O)N2C(N(C)C)=Nc3ccc(C)cc3N2C1=O (centres undefined),-18.1% (inactive)
20,CN(C)C(=O)c1cccc(-c2cnc3sc(NCc4ccc5c(c4)OCO5)nn23)c1,81.9% (active)
21,COc1ccccc1-n1c(SCC(=O)Nc2ccc(Cl)cc2)nc(O)c(Cc2ccccc2)c1=O,-7.18% (inactive)
22,COc1ccc(Br)c2c1C(=O)CC2,22.5% (inactive)
23,O=C(COc1ccc(-n2cnnn2)cc1)Nc1ccccc1Cl,-14.3% (inactive)

row,Structure (SMILES),inhibition
1,CN1CCC(N(C)S(=O)(=O)c2ccc(NC(=O)c3cccc(C#N)c3)cc2)CC1,5.91% (inactive)
2,O=C(Nc1ccc2c(c1)OCCO2)C1c2ccccc2OCC(=O)N1Cc1ccccn1 (centres undefined),-0.53% (inactive)
3,CC(=O)c1c(C)n(-c2ccc(C)cc2)c2ccc(O)cc12,15.6% (inactive)
4,Cc1cc(Cl)c2oc(C(=O)NC(C)c3ccncn3)c(C)c2c1 (centres undefined),-26.6% (inactive)
5,CCCCC(O)C1=C[N+](=O)CC=C1 (centres undefined),39.5% (inactive)
6,Cc1ccc2nc(-c3ccco3)c(Cc3cccc(Cl)c3)n2c1,10.4% (inactive)
7,CC(=O)N1CCN(CC(C)(C)NS(=O)(=O)c2ccc(C)cc2)CC1,14% (inactive)
8,COc1cc(OC)c2c(-c3cccc(-c4cccc(N)c4)c3)cc(=O)oc2c1,54.3% (active)
9,CC(C)(C)c1ccc(/C=C/C(=O)NCCCn2ccnc2)cc1,13.5% (inactive)
10,CC(C)=CCN1CCN(Cc2ccc(Oc3ncccn3)cc2)CC1CCO (centres undefined),14.3% (inactive)
11,CCc1ccc(NC(=O)C(=O)NNC(=O)c2cccs2)cc1,-12.2% (inactive)
12,O=C(Nc1ccc(CSc2ccccc2)cc1)c1ccc(CN2CCOCC2)cc1,62.3% (active)
13,CCC1CCc2c(sc(NC(C)=O)c2C#N)C1 (centres undefined),-8.64% (inactive)
14,Cc1ccc(-c2c[n+](=O)c3c(n2[O-])CCC3)cc1,-2.42% (inactive)
15,O=c1c2c(nc3nc[nH]n13)CCC2,1.33% (inactive)
16,O=C(Cc1ccccc1)Nc1ccc(NC(=O)c2cccnc2)cc1,2.31% (inactive)
17,COc1ccccc1-n1nnnc1S(=O)(=O)Cc1ccc(Cl)cc1,102% (active)
18,CC(=O)c1cccc(-c2cnc3c(NC=O)cc(-c4ccccc4Oc4ccccc4)cn23)c1,55.7% (active)
19,CC(=O)N(Cc1cc(=O)[nH]c2ccccc12)c1ccc(C)cc1C,4.2% (inactive)
20,COc1cc(N2C(=O)CSC2=S)cc(OC)c1OC,58.5% (active)
21,Cc1ccc2nc(-c3ccc(NC(=O)c4cccnc4)cc3)oc2c1,71.4% (active)
22,c1ccc2c(C[n+]3csc4ccccc43)cccc2c1,-11.1% (inactive)
23,CCOc1ccc(C(=O)NC(=S)Nc2ccc(N3CCOCC3)c(Cl)c2)cc1[N+](=O)[O-],62.8% (active)

row,Structure (SMILES),inhibition
1,O=C1OC(/C=C/c2ccccc2)=NC/1=C/c1ccco1,51% (active)
2,COc1ccc(NC(C(=O)Nc2cccc(C(C)=O)c2)c2ccccc2)cc1 (centres undefined),-31.7% (inactive)
3,COc1ccc(/C(N)=N/OC(=O)Cc2ccccc2)cc1,-44.1% (inactive)
4,C=CCn1c(CNS(=O)(=O)c2ccc(Br)cc2)nnc1SC,8.19% (inactive)
5,CC1(C)CC(=O)c2cnc3nc4ccccc4n3c2C1,6.24% (inactive)
6,COCCNC(=O)c1ccccc1-c1nc(-c2ccccc2Cl)no1,-18.8% (inactive)
7,CN(Cc1cccc2ncccc12)C(=O)CC1C(=O)NCCN1Cc1ccc(F)cc1 (centres undefined),-1.61% (inactive)
8,CCCCC[C@H](C)N1C[C@@H](COCc2ccccc2)Oc2cc(N3CCC[C@@H]3CO)ccc2S1(=O)=O,9.1% (inactive)
9,COc1ccc(NC(=O)CCNC(=O)Cn2cnc3sc4c(c3c2=O)CCCC4)cc1OC,-3.89% (inactive)
10,S=c1[nH]nc(-c2cccnc2)n1/N=C/C(Cl)=C\c1ccccc1,55.4% (active)
11,Cc1ccc(N(CC(=O)Nc2cc(C)cc(C)c2)S(=O)(=O)c2cccc3nonc23)cc1,9.38% (inactive)
12,O=C(OCC(=O)N1CCN(C(=O)c2ccco2)CC1)c1c(Cl)cccc1Cl,3.09% (inactive)
13,CCOC(=O)[C@]12CCCC=C1N(Cc1ccc3c(c1)OCO3)C(=O)[C@H](CC(=O)N1CCN(C(=O)c3ccco3)CC1)C2,10.3% (inactive)
14,O=C1C2C3C=CC(C4CC34)C2C(=O)N1c1nccs1 (centres undefined),17.6% (inactive)
15,C#Cc1cc(N2CCN(C(=O)c3ccoc3)CC2)n2nc(-c3cccc(Cl)c3)cc2n1,-13.9% (inactive)
16,Cc1c(Cl)cccc1NC(=O)Nc1ccc(C(=O)N2CCCC2)cc1,5.68% (inactive)
17,Cc1c(Cl)c([N+](=O)[O-])nn1CC(=O)NCC1CCCO1 (centres undefined),12.8% (inactive)
18,Cc1csc(SCC(=O)Nc2ccc(C)c(S(=O)(=O)N(C)C)c2)n1,-4.8% (inactive)
19,CC(C)(C)OC(=O)C[C@@H]1C/C=C\C[C@@H](CC(=O)NCCO)C(=O)N[C@H](Cc2c[nH]c3ccccc23)COC1=O,-8.05% (inactive)
20,O=S1(=O)CC(N2CCSCC2)CN1Cc1cn(Cc2cccc(Cl)c2)nn1 (centres undefined),0.68% (inactive)
21,COc1ccc2oc(N)nc2c1,-11.6% (inactive)
22,O=C(Cc1ccccc1)NNC1CC(=O)N(c2ccc(Br)cc2)C1=O (centres undefined),12.9% (inactive)
23,Cc1ccc(OCC(=O)c2cc(C)n(Cc3ccco3)c2C)c([N+](=O)[O-])n1,42.9% (inactive)

row,Structure (SMILES),inhibition
1,CCOc1ccc(S(=O)(=O)Nc2cccc(C(=O)NCC3(N4CCCCC4)CCCCC3)c2)cc1,-1.13% (inactive)
2,CC(C)COC(=O)n1c(=O)oc2ccc(S(=O)(=O)N3CCCCC3)cc21,19.6% (inactive)
3,CC(NC(=O)CN1CCN(Cc2ccc(Cl)cc2)C1=O)c1ccc2c(c1)OCCO2 (centres undefined),13.5% (inactive)
4,CCN1/C(=C\c2ccc3ccccc3[n+]2CC)Sc2cc(C)ccc21,57.2% (active)
5,CCN1CCC(O)(/C=C/c2ccc(C)cc2)C(C(=O)/C=C/c2ccc(C)cc2)C1 (centres undefined),88.3% (active)
6,CC1(C)CC(=O)C2=C(C1)N=C1SCCC(=O)N1C2c1ccc(C(F)(F)F)cc1 (centres undefined),1.88% (inactive)
7,CC(=O)c1cnn(-c2cc(Oc3ccc(F)cc3)ncn2)c1C,8.07% (inactive)
8,Fc1ccc(-c2ccc(CNCc3ccccn3)o2)cc1Cl,-29.9% (inactive)
9,COc1cccc(CNC(=O)[C@@H]2CCCN2C(=O)[C@@H]2CCCN2C(=O)c2ccccc2)c1,17.3% (inactive)
10,Cc1cc2nc(-c3ccc(NC(=O)c4cccnc4)cc3)oc2cc1C,52.2% (active)
11,COc1cccc(-c2cc(NC(C)=O)c3ncc(-c4cccc(C(C)=O)c4)n3c2)c1,12.6% (inactive)
12,CCOC12CC(C)(C)CC(C)(CC3=C1C(=O)CC(C)(C)C3)C2 (centres undefined),76.6% (active)
13,O=C(CSc1nnc(-c2cnccn2)n1Cc1ccco1)c1ccc(Cl)c(Cl)c1,-5.31% (inactive)
14,CCOc1ccc(C(=O)NC(=S)Nc2ccc(NC(=O)C(C)C)cc2)cc1[N+](=O)[O-],3.3% (inactive)
15,CC(C)Oc1ccc(Cc2n[nH]c(=S)n2Cc2ccccc2)cc1Cl,92.2% (active)
16,CC(C)c1ccc2c(c1)c(SC(C)(C)C)c(CC(C)(C)C(=O)O)n2Cc1ccc(Cl)cc1,79.3% (active)
17,O=C(NCc1ccc(F)cc1)c1cc(C2CCCCN2C(=O)C2CCCCC2)on1 (centres undefined),32.6% (inactive)
18,COC(=O)[C@]12CCCCC=C1N(Cc1ccco1)C(=O)[C@H](CC(=O)NCC1CCCCC1)C2,-2.8% (inactive)
19,CCOC(=O)N1CCN(C(=O)Cn2cnc3ccccc3c2=O)CC1,-13.1% (inactive)
20,CC(=O)c1ccc(N2CCN(CC(O)c3ccccc3)CC2)cc1 (centres undefined),15.1% (inactive)
